Sampled rows, rich in hits. Any-hit rate of the full collection: about 3.4%.
GPR151 activ: activators of human GPR151 | Q8TDV0 | PathHunter beta-arrestin GPR151 cells, luminescence | activation, % at 11.2 µM | 650,000 compounds, 1% hits | AID 1508602; in the data active = activation above about 4.9%
FBW7 act: activators of human E3 ligase FBW7; AlphaScreen FBW7–phospho-cyclin E peptide binding, activator screen; normalized activity (activation), % at 26.1 µM; 650,000 compounds, 0.13% hits; in the data active = normalized activity above about 1.9%;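 note: purified mutant Fbw7 with reduced substrate affinity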
TEAD-YAP block: TEAD-YAP interaction inhibition; AID 1259422; 640,000 compounds, 1.4% hits; inhibition, % at 9.12 µM; HEK-TIYL cells, TEAD-Gal4/YAP UAS-luciferase luminescence; in the data active = inhibition above about 32%
MITF inh: blocks human microphthalmia-associated transcription factor; AlphaScreen MITF homodimerization, bead proximity signal; 650,000 compounds, 0.91% hits; inhibition, % at 2.6 µM; AID 1259374; O75030; in the data active = inhibition above about 50%
GPR151 confirm: human GPR151 activation, confirmation screen | shares compounds with GPR151 activ | GPR151 PathHunter beta-arrestin cells, luminescence, 90 min; % of EA-reagent control over plate median | activation, % at 11.2 µM | 6,700 tested, under 10 active;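 active = mean percent activation across replicates above the confirmation screen cutoff of 4.91%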
GPR119 counter: counter-screen for GPR151 activators: effect on human GPR119. GPR119 PathHunter beta-arrestin cells, luminescence, 90 min; 0 = compound-well median, 100 = enzyme-acceptor control. activation, % at 11.2 µM. shares compounds with GPR151 activ. 6,700 compounds, 0.3% hits;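 active = mean percent activation in the counterscreen above 29.09%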;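 note: counterscreen on off-target GPR119 to flag nonselective hits from the GPR151 activator screen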
Target sequence (Q8TDV5 whole entry, looked up): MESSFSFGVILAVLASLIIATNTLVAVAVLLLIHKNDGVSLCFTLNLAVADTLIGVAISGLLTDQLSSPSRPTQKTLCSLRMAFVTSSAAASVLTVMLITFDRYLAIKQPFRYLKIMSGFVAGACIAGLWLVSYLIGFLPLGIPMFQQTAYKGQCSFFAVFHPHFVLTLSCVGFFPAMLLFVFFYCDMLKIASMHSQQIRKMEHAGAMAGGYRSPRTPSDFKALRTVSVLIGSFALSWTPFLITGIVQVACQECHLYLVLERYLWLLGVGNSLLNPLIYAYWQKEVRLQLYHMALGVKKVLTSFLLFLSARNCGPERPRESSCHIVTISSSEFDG
Each line names hits and unclear results; the compound was inactive in the other large screens (follow-up assays come after a bar, where shown).

CCOc1ccccc1-c1nc(-c2ccc(C)nc2OC)no1	none
Cc1ccccc1CSc1ncccc1C(=O)N1CCN(c2cccc(Cl)c2)CC1	none
COc1ccc(N/C=C(/C#N)c2nc(-c3ccccc3)cs2)cc1	GPR151 activ 10.0 | GPR151 confirm inactive | GPR119 counter inactive
CCOC(=O)CN1C(=O)SC(Nc2ccccc2)C1=O (stereo not drawn)	GPR151 activ 7.8 | GPR151 confirm inactive | GPR119 counter inactive
CC1CCN(c2c(NCC3CCC(C(=O)O)CC3)c(=O)c2=O)CC1 (stereo not drawn)	none
NC(=O)c1ccc(-c2cccc(C(=O)NCCc3ccc(O)cc3)n2)cc1	GPR151 activ 5.4 | GPR151 confirm inactive | GPR119 counter inactive
CCC(=O)N/N=C(\C)CC(=O)Nc1ccc2c(c1)OCCO2	none
Cc1csc2nc(-c3ccc(NS(=O)(=O)N(C)C)cc3)cn12	none
Cc1nc2ccccc2n1CC(=O)N1CCc2c(nc(N3CCCC3)[nH]c2=O)C1	GPR151 activ 17.3 | GPR151 confirm inactive | GPR119 counter inactive
NC(=O)c1cc(-c2cccc(Cl)c2)no1	none
CCOc1cccc(NC(=O)/C(C#N)=C/c2ccccc2)c1	none
COc1ccc(OC)c(CN2CCOCC2)c1	none
Cc1ccc(C)c(CN2CCc3nnc(CCNC(=O)COc4ccccc4)n3CC2)c1	GPR151 activ 8.8 | GPR151 confirm inactive | GPR119 counter inactive
CCOc1ccc2nc(C(=O)N3CCCCC3)sc2c1	GPR151 activ 11 | GPR151 confirm inactive | GPR119 counter inactive
Cc1ccc(CCNC(=O)c2cc3c(s2)CS(=O)(=O)C3)cc1	none
Cc1ccccc1-c1nnc(SCC(=O)N2CCN(c3ccccc3)CC2)o1	GPR151 activ 6.5 | GPR151 confirm inactive | GPR119 counter inactive
Fc1ccc(C2Nc3ccc(OC(F)(F)F)cc3C3C=CCC32)cc1 (stereo not drawn)	none
Cc1ccc(NC(=O)CO/N=C(\N)c2nonc2N)cc1	GPR151 activ 5.9 | GPR151 confirm inactive | GPR119 counter inactive
Cc1ccc(N=Cc2cccc(O)c2O)cc1F	none
Cc1cc(N)nc(-c2ccc(C(=O)N3CCN(C)CC3)cc2)n1	GPR151 activ 8.5 | GPR151 confirm inactive | GPR119 counter inactive
CN1CCN(CC(=O)N/N=C\c2ccsc2)CC1	none
COC(=O)c1ccc(OC(=O)C2CC(=O)N(c3ccc(C)cc3C)C2)cc1 (stereo not drawn)	GPR151 activ 5.0 | GPR151 confirm inactive | GPR119 counter inactive
O=S(=O)(Nc1ccccc1)c1ccc(NS(=O)(=O)c2c(F)cccc2F)cc1	GPR151 activ 5.2 | GPR151 confirm inactive | GPR119 counter inactive
O=C(NCC1CCCN(Cc2ccc(CO)o2)C1)c1ccc(-c2ccccc2)cc1 (stereo not drawn)	GPR151 activ 16 | GPR151 confirm inactive | GPR119 counter inactive
O=C(COc1ccccc1)NCCCS(=O)(=O)N1CCN(c2ncccn2)CC1	none
CC(=O)c1ccc(NC(=O)COC(=O)Cc2ccc(-c3ccccc3)cc2)cc1	none
C#CCOc1cc(Br)c(C=O)cc1OCC	none
CCOC(=O)N1CCc2c(sc(NC(=O)CC)c2-c2nc3ccccc3s2)C1	none
COc1ccccc1NC(=O)c1ccccc1C(F)(F)F	none
N/C(=N\OC(=O)c1ccncc1)c1cccnc1	GPR151 activ 5.8 | GPR151 confirm inactive | GPR119 counter inactive
COc1ccc(CC2(CCC(=O)N[C@H](C)c3ccc(OC)cc3)CCC(=O)N2)cc1 (stereo partly drawn)	GPR151 activ 5.1 | GPR151 confirm inactive | GPR119 counter inactive
CC(=O)C1=NN(c2ccccc2)C(c2ccccc2OCc2c(Cl)cccc2Cl)N1C(C)(C)C (stereo not drawn)	none
COC(=O)c1cc(OC)c(OC)cc1NC(=O)CCN1C(=O)c2ccccc2C1=O	GPR151 activ 5.9 | GPR151 confirm inactive | GPR119 counter inactive
CCN(Cc1ccco1)C(=O)Cn1nc2n(Cc3ccccc3F)c3ccccc3n2c1=O	GPR151 activ 6.6 | GPR151 confirm inactive | GPR119 counter inactive
CC(=O)Nc1ccc(NC(=O)C2CCN(c3ccc(Nc4nccc5ccccc45)nn3)CC2)cc1	none
CCC(C)(C)n1nnnc1C(c1ccc(C)cc1)N1CCN(Cc2cccnc2)CC1 (stereo not drawn)	GPR151 activ 6.4 | GPR151 confirm inactive | GPR119 counter inactive
COc1ccc(C(=O)N2CCN(c3cccc(C)c3C)CC2)cc1	none
COc1ccccc1OC(C)C(=O)Nc1c(C)n(C)n(-c2ccccc2)c1=O (stereo not drawn)	GPR151 activ 6.7 | GPR151 confirm inactive | GPR119 counter inactive
O=C(O)c1cccc(N2CCCC2=O)c1	GPR151 activ 5.4 | GPR151 confirm inactive | GPR119 counter inactive
Nc1c(C(=O)Nc2ccc3c(c2)OCCO3)sc2nc3cc4c(cc3cc12)OCCO4	none
Cc1cc2cc3c(cc2n2c(=O)[nH]nc12)OCO3	none
CC1CCCCN1Cc1c(C#N)c2ccccc2n1C (stereo not drawn)	none
O=C(N/N=C/c1ccccc1[N+](=O)[O-])c1cccc2ccccc12	GPR151 activ 7.4 | GPR151 confirm inactive | GPR119 counter inactive
COC(=O)C1=C(C)Nc2ncnn2C1c1cccc(OC)c1 (stereo not drawn)	none
COC(=O)c1ccccc1NC(=O)CN(c1ccc(F)c(Cl)c1)S(C)(=O)=O	GPR151 activ 13.0 | GPR151 confirm inactive | GPR119 counter 30.9
COc1ccc(CCNC(=O)CCN2C(=S)NC(C)(C)CC2C)cc1OC (stereo not drawn)	none
COc1ccc2c(CC(=O)OCc3c(C)noc3C)coc2c1	GPR151 activ 5.1 | GPR151 confirm inactive | GPR119 counter inactive
CCOC(=O)c1c(N)sc(C(=O)OC)c1CC(=O)OC	none
CCN(c1cccc(C)c1)S(=O)(=O)c1ccc2[nH]cc(C(=O)N(CCOC)CCOC)c(=O)c2c1	none
CCCCN(CC)C(=O)c1ccc([N+](=O)[O-])cc1Cl	GPR151 activ 7.7 | GPR151 confirm inactive | GPR119 counter inactive
CCc1ccc(-c2cc(C(=O)NN3CCOCC3)c3ccccc3n2)s1	none
CCOc1ccccc1CN1CCN(C2CCN(c3ccccc3F)CC2)CC1CCO (stereo not drawn)	GPR151 activ 11 | GPR151 confirm inactive | GPR119 counter inactive
